Measurements as given in PubChem BioAssay AID504411 (The Scripps Research Institute Molecular Screening Center, 2011).
The whole screen tested about 340,000 compounds, of which about 200 (0.059%) were called active. The sample holds actives, similar compounds and a random draw of the others, so the mix is not that of the screen. Cut-off read from the data, not from the text of the source: active = inhibition above about 34%; inactive = the rest.

target: Diacylglycerol lipase-beta (Homo sapiens) (UniProt Q8NCG7); test: DAGLB lipase inhibitors, primary screen, biochemical, fluorescence, HTS (AID 504411); conditions: HEK293T DAGLB membrane lysate, EnzChek fluorogenic substrate; at 5.17 µM; hits give high values;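 note: 0% = enzyme with vehicle and 100% = wells lacking enzyme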
Sequence (Q8NCG7 whole entry, looked up): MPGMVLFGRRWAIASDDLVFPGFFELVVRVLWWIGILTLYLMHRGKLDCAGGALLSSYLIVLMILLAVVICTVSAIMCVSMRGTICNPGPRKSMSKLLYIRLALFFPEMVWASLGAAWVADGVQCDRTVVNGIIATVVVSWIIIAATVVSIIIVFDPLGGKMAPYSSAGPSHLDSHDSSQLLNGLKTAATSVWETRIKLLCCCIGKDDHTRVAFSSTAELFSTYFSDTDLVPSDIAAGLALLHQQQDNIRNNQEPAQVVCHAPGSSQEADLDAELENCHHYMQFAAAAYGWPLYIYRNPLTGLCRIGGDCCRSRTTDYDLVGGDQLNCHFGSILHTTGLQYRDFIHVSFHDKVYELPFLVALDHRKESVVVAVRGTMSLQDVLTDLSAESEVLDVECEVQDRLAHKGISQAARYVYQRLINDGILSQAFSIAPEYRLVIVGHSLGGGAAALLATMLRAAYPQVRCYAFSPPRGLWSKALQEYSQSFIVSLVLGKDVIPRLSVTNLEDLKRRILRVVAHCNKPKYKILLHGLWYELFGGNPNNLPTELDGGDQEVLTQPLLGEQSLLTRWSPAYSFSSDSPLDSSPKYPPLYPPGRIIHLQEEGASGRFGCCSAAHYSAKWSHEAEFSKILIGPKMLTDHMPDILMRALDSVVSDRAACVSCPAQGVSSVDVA

Row | SMILES | inhibition
1 | Cc1ccc2cccc(O)c2[n+]1[O-] | 1.39% (inactive)
2 | CN1CCC(=NNC(=O)CN(c2cccc(Cl)c2)S(C)(=O)=O)CC1 | -3.34% (inactive)
3 | COc1ccc(Br)cc1/C=N/Nc1ccc(S(=O)(=O)Nc2ccccc2C(=O)O)cc1[N+](=O)[O-] | 35.8% (active)
4 | COCc1ccc(C(=O)N2CCc3c([nH]c4ccccc34)C2c2ccccn2)s1 (stereo not drawn) | 2.71% (inactive)
5 | Cc1c(C(=O)NCC(c2ccco2)N2CCCC2)oc2ccc(Cl)cc12 (stereo not drawn) | -3.86% (inactive)
6 | O=C(/C=C/c1ccc(Cl)cc1)NCCCn1ccnc1 | -2.05% (inactive)
7 | CC1Cc2ccccc2N1C(=O)c1cc2sccc2n1Cc1ccccc1 (stereo not drawn) | -8.28% (inactive)
8 | CC(Sc1nncn1C)C(=O)Nc1cc(C(F)(F)F)ccc1N1CCOCC1 (stereo not drawn) | 0.9% (inactive)
9 | CC(=O)N1CCc2ccc(N)cc21 | -0.55% (inactive)
10 | Cc1cc(NC(=O)Nc2c[nH]c(=O)[nH]c2=O)ccc1Br | -0.76% (inactive)
11 | CCc1cc(C(=O)N(CC)CC(=O)Nc2c(F)cccc2F)sc1C | -0.43% (inactive)
12 | COc1cccc(/C=C2\SC(=S)N(CCCC(=O)N3CCOCC3)C2=O)c1 | -4.26% (inactive)
13 | Cc1cc(F)ccc1S(=O)(=O)Nc1ncnc2scc(-c3ccc(F)cc3)c12 | 11% (inactive)
14 | COc1ccc(NC(=O)C[C@H]2C(=O)N(CCc3ccccc3)C[C@@H]2C)cc1 | -3.33% (inactive)
15 | Nc1ccccc1-c1nc2ccncc2[nH]1 | 0.67% (inactive)
16 | O=S1(=O)CCO[C@H]2Cc3ccccc3[C@H]2N1Cc1ccccc1 | -1.47% (inactive)
17 | COCc1ccc(CN2CCC(Oc3ccc(C(=O)NCc4ccccn4)cc3)CC2)o1 | -0.42% (inactive)
18 | Cc1nc2ccc(S(=O)(=O)N(C)CC(=O)NC(C)c3ccccc3)cc2s1 (stereo not drawn) | 1.36% (inactive)
19 | O=C(N[C@@H]1C/C=C\C[C@@H](CC(=O)N(CCO)Cc2ccccc2)C(=O)N[C@H](Cc2ccccc2)COC1=O)OCC1c2ccccc2-c2ccccc21 | -1.54% (inactive)
20 | Cc1ccc(Cc2c(-c3ccccc3)nc3ccc(Cl)cn23)cc1 | -5.98% (inactive)
21 | N#CC(Cc1cc2ccccc2n1S(=O)(=O)c1ccccc1)OCc1ccccc1 (stereo not drawn) | -8.05% (inactive)
22 | Cc1ccccc1C(=O)N1CCC(C(=O)Nc2ccc(S(=O)(=O)N(C)C(C)C)cc2)CC1 | -0.44% (inactive)

Row | SMILES | inhibition
23 | COc1ccc(CCNC(=O)c2ccc(NC(=O)CC3SC(N4CCCCC4)=NC3=O)cc2)cc1OC (stereo not drawn) | 2.1% (inactive)
24 | O=C(NCCCN1CCOCC1)c1cnn2c(-c3ccccc3)cc(-c3ccccc3)nc12 | 1.48% (inactive)
25 | CCOCCCNC(=O)c1cc2c(=O)n3ccccc3nc2s1 | 1.17% (inactive)
26 | C[C@H](CO)N1C[C@H](C)[C@@H](CN(C)C(=O)NC2CCCCC2)Oc2ccc(NC(=O)c3ccncc3)cc2C1=O | -0.14% (inactive)
27 | O=C(c1cccs1)N1CCCC(c2nc(-c3ccc(F)cc3)no2)C1 (stereo not drawn) | -7.27% (inactive)
28 | COCc1cc(C)n(CC(=O)NCC2CCCO2)c(=O)c1C#N (stereo not drawn) | 0.87% (inactive)
29 | CC(=O)c1ccc(S(=O)(=O)N2CCC(Oc3ccc(-n4cnnn4)cc3)CC2)cc1 | -1.2% (inactive)
30 | CCOC(=O)C1CCN(C(=O)C2(NC(=O)Nc3cccc(F)c3)CCCCC2)CC1 | 1.05% (inactive)
31 | Cc1ccc(CC(=O)N(C)CC(=O)N(CC(C)C)c2c(N)n(CC(C)C)c(=O)[nH]c2=O)cc1C | 1.88% (inactive)
32 | COc1ccc(OC)c(NC(=O)CN(C)CCOc2ccc(Br)cc2)c1 | -4.02% (inactive)
33 | COc1cc(C2C(C(=O)c3sc(C)nc3C)=C(O)C(=O)N2CCN(C)C)cc(OC)c1OC (stereo not drawn) | 0.65% (inactive)
34 | CC(C)c1ccc2c(c1)c(SC(C)(C)C)c(CC(C)(C)C(=O)O)n2Cc1ccc(Cl)cc1 | 1.23% (inactive)
35 | NC(N)=NCCCc1cn(CC(=O)N2CCNCC2)nn1 | -3.67% (inactive)
36 | Cc1cccc2[nH]c(CN(C)C(=O)C3CCC(=O)N(CCc4ccccc4)C3)nc12 (stereo not drawn) | 1.57% (inactive)
37 | Cc1ccc(/C=N/NC(=O)C(NC(=O)c2ccccc2)c2n[nH]c(=O)c3ccccc23)cc1 (stereo not drawn) | 34.8% (active)
38 | CSCCC(=O)N1CCCC(CNC(=O)c2ccccc2Cl)C1 (stereo not drawn) | -3.33% (inactive)
39 | COc1ccc(C(=O)c2c(C)oc3cc([N+](=O)[O-])c(O)c([N+](=O)[O-])c23)cc1 | 21.1% (inactive)
40 | COc1ccc(CN2CCN(Cc3cn(C)nc3-c3ccccc3)CC2CCO)c(C)c1C (stereo not drawn) | -4.22% (inactive)
41 | Cc1cccc(Nc2nc3c(S(=O)(=O)c4ccccc4)nnn3c3ccccc23)c1C | 0.26% (inactive)
42 | CCc1c(C)sc(NC(=O)OC)c1C(=O)N1CCOCC1 | -2.33% (inactive)
43 | CC(=O)c1c(C)[nH]c(C(=O)CN2C(=O)NC(C)(C)C2=O)c1C | 2.12% (inactive)
44 | CC1CCN(S(=O)(=O)c2ccc3ncn(CC(=O)N(C)C4CCCCC4)c(=O)c3c2)CC1 | -3.62% (inactive)

Row | SMILES | inhibition
45 | Cc1cc(=O)n2nc(N3CCCC(C(=O)NCc4cccc(Cl)c4)C3)sc2n1 (stereo not drawn) | -0.02% (inactive)
46 | COc1cccc(NC(=O)CN(C)CC(=O)c2c(N)n(Cc3ccccc3)c(=O)n(C)c2=O)c1 | 0.04% (inactive)
47 | CCC1C=C(c2ccccc2)C=CN=C1N(CC)CC (stereo not drawn) | -3.08% (inactive)
48 | COc1ccc(C(=O)Cn2nnc(-c3ccc(N4CCOCC4)cc3)n2)cc1OC | 0.4% (inactive)
49 | CSC1=N/C(=C\C=C\c2cccs2)C(=O)S1 | 6.62% (inactive)
50 | COC(=O)c1cccc(NS(C)(=O)=O)c1 | -0.97% (inactive)
51 | O=c1oc2ccc(C#CC3(O)CCCCC3)cc2cc1-n1cc(-c2ccsc2)nn1 | 0.49% (inactive)
52 | NC(N)=Nc1nc2ccc(Br)cc2c(=O)[nH]1 | -0.46% (inactive)
53 | CCOC(=O)C1CN(S(=O)(=O)c2ccc(F)cc2)C1 | -3.17% (inactive)
54 | CCOC(=O)c1nn(-c2ccccc2F)c2nc(Nc3ccccc3)cc(=O)n12 | 0.18% (inactive)
55 | COc1ccccc1C(=O)NC(=O)COC(=O)C1CC1 | 3.34% (inactive)
56 | O=C(c1ccc(=O)[nH]c1)N(Cc1ccco1)C1(C(=O)NC2CCCCC2)CCCCC1 | -1.49% (inactive)
57 | CCOCCn1[nH]c2ccccc2c1=O | -1.38% (inactive)
58 | COc1ccc(S(=O)(=O)/N=C2\C=C(NS(=O)(=O)c3ccccc3)C(=O)c3ccccc32)cc1 | 19.7% (inactive)
59 | COc1ccc(S(=O)(=O)Nc2ccccc2C(=O)N2CCCC2)cc1C | 0.86% (inactive)
60 | CCC(=O)Nc1ccc(S(=O)(=O)NCC2CCCO2)cc1 (stereo not drawn) | 0.13% (inactive)
61 | COc1cccc(NC(=S)NC(=O)c2c(Cl)c(C)nn2C)c1 | -24.9% (inactive)
62 | CCN(CC(=O)NCc1cccs1)C(=O)c1cccc(S(=O)(=O)Nc2ccccc2OC)c1 | 0.52% (inactive)
63 | Cc1ccccc1CSc1nnc(Cn2c(=O)sc3ccccc32)n1C | 0.6% (inactive)
64 | O=C(COC(=O)c1ccc(O)cc1O)NC(=O)c1ccccc1 | 1.38% (inactive)
65 | O=C(CCCN=C1NS(=O)(=O)c2ccccc21)OCC(=O)c1ccc(F)c(F)c1 | 1.93% (inactive)
66 | C=CCOc1nc2c(c(=O)n(C)c(=O)n2C)n1Cc1ccc(Cl)cc1Cl | -0.75% (inactive)

Row | SMILES | inhibition
67 | C=CCN(C(=O)Cn1ncc2c1-c1cc(C)ccc1OC2)c1ccccc1 | -2.66% (inactive)
68 | CCCCOc1ccc(NC(=O)[C@@H]2CCCN2C(=O)C2CCN(S(=O)(=O)c3ccc(C)cc3)CC2)cc1 | -4.14% (inactive)
69 | CCOc1ncccc1C(=O)NNC(=O)c1cccc(S(=O)(=O)Nc2ccccc2OC)c1 | 1.16% (inactive)
70 | O=c1[nH]c(=O)n(Cc2ccco2)c2c1C(C(F)(F)F)(C(F)(F)F)N=C(c1ccco1)N2 | -0.13% (inactive)
71 | CCCNC(=O)CN(Cc1ccccc1F)S(=O)(=O)c1ccc(C)cc1 | 1.71% (inactive)
72 | CCOC(=O)C1CSC(CC(=O)Nc2ccc(OCC)cc2)C(=O)N1 (stereo not drawn) | 0.21% (inactive)
73 | COC(=O)c1cccc(N2C(=O)C3C4C=CC(CC4)C3C2=O)c1 (stereo not drawn) | -2.32% (inactive)
74 | CCOC(=O)C1=NN(c2ccc(Cl)cc2)/C(=C/C2=NCCc3cc(OC)c(OC)cc32)S1 | 3.17% (inactive)
75 | Cc1oc2cc([N+](=O)[O-])c(O)c([N+](=O)[O-])c2c1C(=O)c1ccc(Br)cc1 | 44% (active)
76 | O=C(O)CCCCCCCCc1cn(CN2C(=O)c3ccccc3C2=O)nn1 | 1.19% (inactive)
77 | CCOc1ccc(-n2cnc3c(=O)[nH]c(N)nc32)cc1 | 0.5% (inactive)
78 | O=c1[nH]c2c(c(=O)n1-c1ccccc1)CCO2 | 0.85% (inactive)
79 | COc1ccc(/C=C/CN2CCN(Cc3ccc(C)cc3)C(CCO)C2)cc1 (stereo not drawn) | -2.8% (inactive)
80 | C=CCC(NCCCO)c1cccc(OC)c1OC (stereo not drawn) | -0.64% (inactive)
81 | COCCNC(=O)CCCN1C(=O)c2ccccc2Sc2ncccc21 | 0.34% (inactive)
82 | Cc1nn(-c2ncccn2)c2c1C(=O)CC(C)(C)C2Br (stereo not drawn) | -0.78% (inactive)
83 | COc1cc(CCC(=O)N2CCN(c3ccccc3Cl)CC2)cc(OC)c1OC | -2.89% (inactive)
84 | CCc1cccc(C)c1NS(=O)(=O)c1c(C)nc2sccn2c1=O | -0.01% (inactive)
85 | CN1CCC(N(C)C(=O)c2ccc(Cl)c(S(=O)(=O)Nc3ccc(Cl)cc3)c2)CC1 | -0.08% (inactive)
86 | CCCC(O)(c1ccccc1)C(c1ccccc1)c1ccccn1 (stereo not drawn) | -1.16% (inactive)
87 | O=C1C(=O)N(CCN2CCOCC2)C(c2ccccn2)/C1=C(/O)c1ccc(Cl)cc1 (stereo not drawn) | 1.82% (inactive)
88 | COC(=O)c1cc(N2CCNCC2)nc2ccccc12 | 1.6% (inactive)
